In PubChem BioAssay (Tox21):
Results filed as inconclusive are left out. Calls of active or inactive are those of the source. Unless noted, calls follow the shape of the dose curve; as a rule, active = well fitted curve in the direction sought with a large enough effect in the repeat runs; inconclusive = weak or mixed curves; inactive = no such curve, though single readings can be large; an effect the other way counts as inactive or inconclusive.

Columns and labels:
[1] = qHTS assay to identify small molecule HDAC inhibitors - cell viability counter screen (AID 1259365); also: series mostly up to about 92 µM; nearly all actives have a fitted effect of over 50% in size
Outline: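 After overnight seeding at 1,500 cells per well, wild-type HCT-116 cultures took up compounds in DMSO for 2hr at 37 C. Viable cell content came from luminescence with CellTiter-Glo.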

[2] = qHTS assay to identify small molecule antagonists of the sonic hedgehog signaling (Shh) pathway - cell viability counter screen (AID 1259367); also: nearly all actives have a fitted effect of over 55% in size
Outline: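 NIH/3T3-derived Gli1-Luc reporter cells, 2,000/well, plated 4 hr before compound addition, then stimulated with conditioned medium for 24 hr at 37C. Viability measured in the same wells by CellTiter-Fluor fluorescence, reagent added at 23 hr for 1 hr.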

[3] = qHTS assay to identify small molecule agonists of the sonic hedgehog signaling (Shh) pathway (AID 1259368; calls by dose curve; also: series mostly up to about 92 µM; nearly all actives have a fitted effect of over 15% in size)
Outline: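 NIH/3T3-derived 3T3Gli1-Luc cells carrying a stably integrated Gli1 response element–firefly luciferase reporter were plated, left 4 hr at 37 C, then given compounds in DMSO for 24 hr. Luminescence was read 30 min after adding luciferase reagent.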

[4] = qHTS assay to identify small molecule antagonists of the sonic hedgehog signaling (Shh) pathway (AID 1259369; calls by dose curve; also: nearly all actives have a fitted effect of over 45% in size)
Outline: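 NIH/3T3-derived 3T3Gli1-Luc cells with stably integrated Gli1-Luc reporter were preincubated 4hr at 37 C, then given compounds in DMSO plus Shh conditioned medium and incubated 24hr. Firefly luciferase luminescence read after 30min reagent at room temperature.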

[5] = target: Estrogen receptor beta (Homo sapiens) (UniProt Q92731); assay: qHTS assay to identify small molecule agonists of the estrogen receptor beta (ER-beta) signaling pathway (AID 1259377; active = well fitted activation curve with a large enough effect in the signal ratio in the repeat runs, not every such curve was filed as active; the % refers to the signal ratio; also: potency is read from the fitted curve at half-maximal effect)
Estrogen receptor beta (Homo sapiens), sequence (Q92731 whole entry, looked up): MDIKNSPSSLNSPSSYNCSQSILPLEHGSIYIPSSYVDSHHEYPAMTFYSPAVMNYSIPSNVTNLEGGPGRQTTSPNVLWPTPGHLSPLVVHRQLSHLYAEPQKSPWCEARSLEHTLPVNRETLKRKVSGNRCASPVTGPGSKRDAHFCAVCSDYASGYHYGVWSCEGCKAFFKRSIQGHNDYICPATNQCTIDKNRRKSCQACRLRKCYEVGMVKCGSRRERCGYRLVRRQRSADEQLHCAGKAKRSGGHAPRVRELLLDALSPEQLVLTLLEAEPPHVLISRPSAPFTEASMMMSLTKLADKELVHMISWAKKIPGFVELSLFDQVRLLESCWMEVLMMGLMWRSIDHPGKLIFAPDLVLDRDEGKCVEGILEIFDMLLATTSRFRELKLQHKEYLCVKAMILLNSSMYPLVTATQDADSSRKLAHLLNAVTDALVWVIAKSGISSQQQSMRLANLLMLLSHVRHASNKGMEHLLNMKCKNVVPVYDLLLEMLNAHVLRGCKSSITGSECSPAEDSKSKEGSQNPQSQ
Outline: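 Read-out: beta-lactamase FRET fluorescence. Cell line: ER-beta-UAS-bla HEK293T in 2% charcoal-stripped FBS. Exposure: 16 hr at 37C. Substrate step: 2 h at room temperature.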

[6] = target: Estrogen receptor beta (Homo sapiens) (UniProt Q92731); assay: qHTS assay to identify small molecule antagonists of the estrogen receptor beta (ER-beta) signaling pathway (AID 1259378; active = well fitted inhibition curve with a large enough effect in the signal ratio in the repeat runs, not every such curve was filed as active; the % refers to the signal ratio)
Outline: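 ER-beta-UAS-bla HEK293T cells in 2% charcoal-stripped FBS medium treated with compound plus 1nM final 17-beta-estradiol for 16 hr at 37C. Beta-lactamase reporter read by FRET substrate fluorescence after 2 hours at room temperature.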

[7] = qHTS assay to identify small molecule agonists of the androgen receptor (AR) signaling pathway in the presence of an antagonist - cell viability counter screen (AID 1259379); also: series mostly up to about 92 µM; nearly all actives have a fitted effect of over 25% in size
Outline: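 MDA-kb2 human breast carcinoma cells (stable MMTV-luciferase, AR/GR responsive) were seeded 3,000 cells/well, pre-incubated 5 hr at 37C without CO2, then given 3.0uM nilutamide and compounds at 15 concentrations for 16 hr. Viability was read by CellTiter-Fluor fluorescence.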

[8] = qHTS assay to identify small molecule agonists of the estrogen receptor beta (ER-beta) signaling pathway - cell viability counter screen (AID 1259380); also: nearly all actives have a fitted effect of over 30% in size
Outline: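 ER-beta-UAS-bla HEK293T cells in medium with 2% charcoal-stripped FBS were preincubated 6 hr at 37C, dosed with compound in DMSO for 16 hr, then after the bla read, CellTiter-Glo was added for 30 min at room temperature; luminescence recorded.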

[9] = qHTS assay to identify small molecule agonists of the sonic hedgehog signaling (Shh) pathway - cell viability counter screen (AID 1259366); also: nearly all actives have a fitted effect of over 50% in size
Outline: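 Same-well cytotoxicity read. Gli1-Luc reporter 3T3 cells; compounds 24hr, 37C/5% CO2; CellTiter-Fluor fluorescence.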

[10] = target: Androgen receptor (Homo sapiens) (UniProt P10275); assay: qHTS assay to identify small molecule agonists of the androgen receptor (AR) signaling pathway in the presence of an antagonist (AID 1259381; calls by dose curve; also: nearly all actives have a fitted effect of over 15% in size)
Androgen receptor (Homo sapiens), sequence (P10275 whole entry, looked up): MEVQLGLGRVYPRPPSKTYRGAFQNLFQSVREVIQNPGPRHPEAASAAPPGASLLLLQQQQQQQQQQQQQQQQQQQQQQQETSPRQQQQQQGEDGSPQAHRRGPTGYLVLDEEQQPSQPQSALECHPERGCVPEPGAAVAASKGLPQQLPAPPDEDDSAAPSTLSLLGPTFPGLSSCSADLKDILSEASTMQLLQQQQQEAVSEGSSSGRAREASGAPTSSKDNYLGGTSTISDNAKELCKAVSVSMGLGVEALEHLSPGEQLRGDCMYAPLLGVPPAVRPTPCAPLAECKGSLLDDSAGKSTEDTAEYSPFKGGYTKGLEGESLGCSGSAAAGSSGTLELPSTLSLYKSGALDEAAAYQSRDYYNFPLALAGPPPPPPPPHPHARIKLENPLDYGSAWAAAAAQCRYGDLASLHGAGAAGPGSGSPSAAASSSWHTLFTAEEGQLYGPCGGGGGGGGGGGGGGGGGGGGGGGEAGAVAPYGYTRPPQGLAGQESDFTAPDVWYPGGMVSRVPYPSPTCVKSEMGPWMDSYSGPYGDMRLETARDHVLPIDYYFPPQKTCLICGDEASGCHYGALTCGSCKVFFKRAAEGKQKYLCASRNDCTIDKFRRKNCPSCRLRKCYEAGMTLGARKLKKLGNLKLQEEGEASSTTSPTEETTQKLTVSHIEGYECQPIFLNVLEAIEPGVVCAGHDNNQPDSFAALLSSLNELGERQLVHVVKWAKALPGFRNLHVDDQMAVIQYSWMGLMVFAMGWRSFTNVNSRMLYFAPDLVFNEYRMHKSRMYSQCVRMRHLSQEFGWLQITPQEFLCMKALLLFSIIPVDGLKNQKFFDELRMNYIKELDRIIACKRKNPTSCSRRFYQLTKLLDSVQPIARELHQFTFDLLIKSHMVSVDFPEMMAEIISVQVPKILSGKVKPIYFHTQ
Outline: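 MDA-kb2 human breast carcinoma cells carrying an MMTV-luciferase reporter (AR- and GR-responsive) were treated with compounds at 15 concentrations plus 3.0uM final nilutamide for 16hr at 37C without CO2; luminescence was read after ONE-Glo addition.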
% is scaled to controls: 0 for no effect and ±100 for the full control effect.

CCO/C=C1\N=C(c2ccccc2)OC1=O
inactive: outcome [1] | outcome [2] | outcome [3] | Potency [4] | Potency [5] | outcome [6] | outcome [7] | Potency [8]

Cc1ccc(Br)cc1
inactive: outcome [1] | outcome [2] | outcome [3] | Potency [4] | outcome [7] | Potency [8]

CC(C)(O)c1ccc(C(C)(C)O)cc1
inactive: outcome [1] | outcome [2] | outcome [3] | Potency [4] | outcome [7] | Potency [8]

CCCC(=O)CC
inactive: outcome [9] | outcome [2] | outcome [3] | Potency [5] | outcome [6] | outcome [7] | Potency [8]

CC12CCCC=C1C(=O)OC2=O (centres undefined)
inactive: outcome [9] | outcome [3] | Potency [4] | outcome [7] | Potency [8] | outcome [10]

C=CCN1CCc2nc(N)sc2CC1
inactive: outcome [9] | outcome [3] | Potency [4] | outcome [7] | Potency [8] | outcome [10]

CC(C)(C)OC(=O)c1ccccc1C(=O)O
inactive: outcome [9] | outcome [2] | outcome [3] | Potency [4] | outcome [7] | Potency [8]

C[C@]12C=CC(=O)C=C1[C@@H](F)C[C@@H]1[C@@H]2[C@@H](O)C[C@@]2(C)[C@H]1CC[C@]2(O)C(=O)CO
inactive: outcome [9] | outcome [2] | outcome [3] | Potency [4] | outcome [7] | Potency [8]

CC(C)OCCO
inactive: outcome [9] | outcome [2] | outcome [3] | Potency [4] | Potency [5] | outcome [6] | outcome [7] | Potency [8]

COC(=O)c1c(C)cc(O)c(C)c1O
inactive: outcome [2] | outcome [3] | Potency [5] | outcome [6] | outcome [7] | Potency [8]

BrCCOc1ccccc1
inactive: outcome [9] | outcome [2] | outcome [3] | Potency [4] | Potency [5] | outcome [6] | outcome [7] | Potency [8]

CCC(C)SSC(C)CC (centres undefined)
inactive: outcome [9] | outcome [2] | outcome [3] | Potency [4] | Potency [5] | outcome [6] | outcome [7] | Potency [8]

COC(=O)c1cc(Cl)c(NC(C)=O)cc1OC
inactive: outcome [9] | outcome [2] | outcome [3] | Potency [4] | Potency [5] | outcome [6] | outcome [7] | Potency [8] | outcome [10]

NC(=O)CC[C@@H](N)C(=O)O
inactive: outcome [9] | outcome [2] | outcome [3] | Potency [4] | Potency [5] | outcome [7] | Potency [8]

O=C(OOC(=O)c1ccccc1)c1ccccc1
inactive: outcome [9] | outcome [2] | outcome [3] | Potency [4] | outcome [7] | Potency [8]

O=C(O)/C=C(\CC(=O)O)C(=O)O
inactive: outcome [9] | outcome [2] | outcome [3] | Potency [4] | Potency [5] | outcome [6] | outcome [7] | Potency [8]

CCOC(=O)c1ccc(N(C)C)cc1
inactive: outcome [9] | outcome [2] | outcome [3] | Potency [4] | outcome [6] | outcome [7] | Potency [8]

CC(C)(Sc1cc(C(C)(C)C)c(O)c(C(C)(C)C)c1)Sc1cc(C(C)(C)C)c(O)c(C(C)(C)C)c1
inactive: outcome [9] | outcome [2] | outcome [3] | Potency [4] | Potency [5] | outcome [6] | outcome [7] | Potency [8]

CC(C)C[P+](C)(CC(C)C)CC(C)C
inactive: outcome [9] | outcome [2] | outcome [3] | outcome [6] | outcome [7] | Potency [8]

COC(=O)c1ccccc1Cl
inactive: outcome [2] | outcome [3] | Potency [4] | Potency [5] | outcome [6] | outcome [7] | Potency [8]

CCCCOCCCC
inactive: outcome [9] | outcome [2] | outcome [3] | outcome [7] | Potency [8]

Cc1ccc(NC(N)=O)cc1
inactive: outcome [9] | outcome [2] | outcome [3] | Potency [4] | Potency [5] | outcome [6] | outcome [7] | Potency [8]

O=C(c1ccccc1)c1cccc(O)c1
inactive: outcome [9] | outcome [2] | outcome [3] | outcome [7] | Potency [8] | outcome [10]
active: Potency [5] 12.4 µM

CCN(CC)CC(=O)Oc1ccc(NC(C)=O)cc1
inactive: outcome [9] | outcome [2] | outcome [3] | Potency [4] | Potency [5] | outcome [6] | outcome [7] | Potency [8] | outcome [10]

N=C(N)N1CCc2ccccc2C1
inactive: viability change, negative = cytotoxic [9] 2.39% [at 8.39 µM] | viability change, negative = cytotoxic [2] 3.14% [at 8.39 µM] | activity change [3] 0.863% [at 8.39 µM] | activity change, negative = inhibition [4] 18.9% [at 8.39 µM] | activity change, negative = cytotoxicity [7] 0.84% [at 8.39 µM] | activity change, negative = cytotoxicity [8] 1.92% [at 8.39 µM]

CCc1ncc(C)[nH]1
inactive: outcome [9] | outcome [2] | outcome [3] | Potency [4] | Potency [5] | outcome [6] | outcome [7] | Potency [8] | outcome [10]

CCCc1ncc(C(=O)O)s1
inactive: outcome [9] | outcome [3] | Potency [4] | Potency [5] | outcome [6] | outcome [7] | Potency [8] | outcome [10]

C=CCCCCCCCCCCCCCC
inactive: viability change, negative = cytotoxic [9] -2.14% [at 19 µM] | viability change, negative = cytotoxic [2] -0.0329% [at 19 µM] | activity change [3] -0.591% [at 18.9 µM] | activity change, negative = inhibition [4] 8.65% [at 19 µM] | activation [5] 1.28% [at 19 µM] | activity, negative = inhibition [6] 2.19% [at 19 µM] | activity change, negative = cytotoxicity [7] -2.34% [at 19 µM] | activity change, negative = cytotoxicity [8] 1.12% [at 19 µM]
